Source: the supplement of paper PMC11732987, “Enantioselective OTUD7B fragment discovery through chemoproteomics screening and high-throughput optimisation” (Communications Chemistry, 2025)

Key:
Experiment in all cases: log2 ratio of Biotin-Ahx-Ub-VS probe labelling (fragment/DMSO); higher = less target engagement (more negative = stronger competition), active = hit call of the paper (q ≤ 0.05, log2 ratio ≤ -1)
Settings in all cases: compound concentration: 200 uM; treatment time: 3 h
USP42 = target: T1, USP42 (UniProt Q9H9J4)
T1 sequence (whole entry): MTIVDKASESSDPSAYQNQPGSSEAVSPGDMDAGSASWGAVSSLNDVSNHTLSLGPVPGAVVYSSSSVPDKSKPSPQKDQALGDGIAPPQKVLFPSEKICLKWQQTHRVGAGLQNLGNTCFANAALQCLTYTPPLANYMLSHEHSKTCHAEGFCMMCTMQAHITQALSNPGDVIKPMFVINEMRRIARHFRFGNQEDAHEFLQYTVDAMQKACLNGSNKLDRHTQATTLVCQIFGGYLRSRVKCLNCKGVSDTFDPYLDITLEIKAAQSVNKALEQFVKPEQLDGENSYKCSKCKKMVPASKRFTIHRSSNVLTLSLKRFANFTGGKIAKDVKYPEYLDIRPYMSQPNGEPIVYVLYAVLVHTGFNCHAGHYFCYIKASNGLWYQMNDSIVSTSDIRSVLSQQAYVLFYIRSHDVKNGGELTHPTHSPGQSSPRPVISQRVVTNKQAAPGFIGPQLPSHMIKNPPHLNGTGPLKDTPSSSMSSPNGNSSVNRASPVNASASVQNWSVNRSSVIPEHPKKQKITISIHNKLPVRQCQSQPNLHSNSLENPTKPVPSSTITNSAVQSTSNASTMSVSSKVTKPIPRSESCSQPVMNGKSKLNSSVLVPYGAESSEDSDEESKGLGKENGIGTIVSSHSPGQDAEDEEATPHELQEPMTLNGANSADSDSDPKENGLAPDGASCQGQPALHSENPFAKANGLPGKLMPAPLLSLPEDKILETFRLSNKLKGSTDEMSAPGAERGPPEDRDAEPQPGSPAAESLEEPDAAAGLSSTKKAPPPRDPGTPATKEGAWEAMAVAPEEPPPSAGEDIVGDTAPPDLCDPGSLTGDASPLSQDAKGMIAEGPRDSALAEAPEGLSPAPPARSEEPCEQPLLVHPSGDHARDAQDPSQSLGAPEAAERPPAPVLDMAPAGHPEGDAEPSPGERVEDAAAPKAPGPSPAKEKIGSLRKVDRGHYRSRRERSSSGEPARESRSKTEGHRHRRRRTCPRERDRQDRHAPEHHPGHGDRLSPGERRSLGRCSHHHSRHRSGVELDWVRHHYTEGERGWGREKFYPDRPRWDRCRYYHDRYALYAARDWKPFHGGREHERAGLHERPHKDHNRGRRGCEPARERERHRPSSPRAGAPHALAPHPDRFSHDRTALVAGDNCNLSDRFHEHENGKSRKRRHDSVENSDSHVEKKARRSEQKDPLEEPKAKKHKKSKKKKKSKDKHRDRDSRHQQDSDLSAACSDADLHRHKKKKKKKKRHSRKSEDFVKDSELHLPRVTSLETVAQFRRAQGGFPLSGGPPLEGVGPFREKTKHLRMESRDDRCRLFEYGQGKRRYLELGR
Method in brief: (§1)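 HEK293T lysate (495 µg per sample, in Tris/CHAPS/IGEPAL buffer with protease inhibitors) was exposed in triplicate for 3 h to fragment at 200 µM or to vehicle, then to Biotin-Ahx-Ub-VS at 0.5 µM final for 1 h. Labelled DUBs were enriched on NeutrAvidin, digested with LysC and trypsin, and analysed by diaPASEF LC-MS/MS. Spectronaut label-free quantities were normalised to the global median, and values are average log2 ratios of fragment over vehicle from an unpaired t-test. Only proteins with ≥2 unique peptides were used.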

USP46 = USP46 (UniProt P62068)
Method in brief: as §1

USP47 = target: T2, USP47 (UniProt Q96K76)
T2 sequence (whole entry): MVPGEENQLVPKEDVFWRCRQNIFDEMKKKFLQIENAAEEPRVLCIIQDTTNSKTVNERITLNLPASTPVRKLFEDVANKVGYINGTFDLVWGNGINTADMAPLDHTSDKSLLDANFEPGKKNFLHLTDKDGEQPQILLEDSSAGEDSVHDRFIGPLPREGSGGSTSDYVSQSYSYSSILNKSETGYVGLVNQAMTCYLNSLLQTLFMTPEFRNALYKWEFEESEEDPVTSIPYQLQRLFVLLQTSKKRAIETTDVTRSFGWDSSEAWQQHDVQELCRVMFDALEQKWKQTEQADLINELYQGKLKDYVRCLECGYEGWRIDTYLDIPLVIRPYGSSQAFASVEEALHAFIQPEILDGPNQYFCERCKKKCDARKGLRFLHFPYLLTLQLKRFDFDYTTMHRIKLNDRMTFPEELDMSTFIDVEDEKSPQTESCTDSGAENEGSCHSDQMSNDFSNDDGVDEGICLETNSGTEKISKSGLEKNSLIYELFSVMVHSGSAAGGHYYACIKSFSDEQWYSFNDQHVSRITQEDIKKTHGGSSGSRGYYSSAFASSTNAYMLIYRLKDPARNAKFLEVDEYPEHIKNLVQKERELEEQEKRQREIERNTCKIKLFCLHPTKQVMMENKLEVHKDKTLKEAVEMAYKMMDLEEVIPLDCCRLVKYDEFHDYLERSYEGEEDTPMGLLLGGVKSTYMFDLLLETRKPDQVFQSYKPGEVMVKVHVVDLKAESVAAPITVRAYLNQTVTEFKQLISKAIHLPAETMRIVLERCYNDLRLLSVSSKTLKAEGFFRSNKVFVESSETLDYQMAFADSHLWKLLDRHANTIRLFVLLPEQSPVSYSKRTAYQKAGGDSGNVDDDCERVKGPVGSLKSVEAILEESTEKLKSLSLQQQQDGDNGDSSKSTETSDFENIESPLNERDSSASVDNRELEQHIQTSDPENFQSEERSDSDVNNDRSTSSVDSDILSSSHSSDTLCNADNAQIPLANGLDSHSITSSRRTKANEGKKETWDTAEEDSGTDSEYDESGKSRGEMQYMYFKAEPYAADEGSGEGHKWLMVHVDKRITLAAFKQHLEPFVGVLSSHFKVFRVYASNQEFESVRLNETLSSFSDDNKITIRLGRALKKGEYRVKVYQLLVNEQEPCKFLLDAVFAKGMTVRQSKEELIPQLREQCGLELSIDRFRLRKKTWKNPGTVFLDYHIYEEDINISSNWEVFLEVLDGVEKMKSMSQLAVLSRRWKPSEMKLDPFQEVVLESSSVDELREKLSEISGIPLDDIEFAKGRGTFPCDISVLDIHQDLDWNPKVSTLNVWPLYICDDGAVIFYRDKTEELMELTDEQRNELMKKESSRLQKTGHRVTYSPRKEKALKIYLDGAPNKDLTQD
Method in brief: as §1

USP48 = target: T3, USP48 (UniProt Q86UV5)
T3 sequence (whole entry): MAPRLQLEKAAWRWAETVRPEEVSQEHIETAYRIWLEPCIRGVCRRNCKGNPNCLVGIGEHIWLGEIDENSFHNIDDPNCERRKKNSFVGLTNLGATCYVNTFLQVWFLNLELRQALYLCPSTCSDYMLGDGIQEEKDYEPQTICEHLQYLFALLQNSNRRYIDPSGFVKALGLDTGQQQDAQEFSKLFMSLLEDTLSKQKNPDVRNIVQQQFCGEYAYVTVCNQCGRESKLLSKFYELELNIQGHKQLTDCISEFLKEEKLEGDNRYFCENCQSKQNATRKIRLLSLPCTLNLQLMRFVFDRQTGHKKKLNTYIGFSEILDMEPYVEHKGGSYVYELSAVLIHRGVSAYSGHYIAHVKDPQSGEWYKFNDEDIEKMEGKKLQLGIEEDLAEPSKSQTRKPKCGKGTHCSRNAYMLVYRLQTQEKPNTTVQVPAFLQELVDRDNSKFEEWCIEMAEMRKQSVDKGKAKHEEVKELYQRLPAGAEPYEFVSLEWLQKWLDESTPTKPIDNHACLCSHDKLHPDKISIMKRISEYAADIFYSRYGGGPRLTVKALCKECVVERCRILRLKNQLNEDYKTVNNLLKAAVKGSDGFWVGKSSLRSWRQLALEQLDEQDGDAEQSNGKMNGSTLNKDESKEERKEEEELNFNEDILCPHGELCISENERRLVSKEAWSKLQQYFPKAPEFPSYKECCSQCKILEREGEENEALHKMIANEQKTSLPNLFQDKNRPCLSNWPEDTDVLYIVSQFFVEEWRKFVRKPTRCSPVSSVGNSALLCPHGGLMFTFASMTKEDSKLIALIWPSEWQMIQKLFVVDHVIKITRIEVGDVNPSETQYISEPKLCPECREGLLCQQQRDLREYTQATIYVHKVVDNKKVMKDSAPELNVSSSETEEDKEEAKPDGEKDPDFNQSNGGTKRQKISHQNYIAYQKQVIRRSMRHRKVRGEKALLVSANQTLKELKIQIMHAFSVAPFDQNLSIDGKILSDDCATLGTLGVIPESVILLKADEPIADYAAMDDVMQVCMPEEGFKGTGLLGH
Method in brief: as §1

USP5 = target: T4, USP5 (UniProt P45974)
T4 sequence (whole entry): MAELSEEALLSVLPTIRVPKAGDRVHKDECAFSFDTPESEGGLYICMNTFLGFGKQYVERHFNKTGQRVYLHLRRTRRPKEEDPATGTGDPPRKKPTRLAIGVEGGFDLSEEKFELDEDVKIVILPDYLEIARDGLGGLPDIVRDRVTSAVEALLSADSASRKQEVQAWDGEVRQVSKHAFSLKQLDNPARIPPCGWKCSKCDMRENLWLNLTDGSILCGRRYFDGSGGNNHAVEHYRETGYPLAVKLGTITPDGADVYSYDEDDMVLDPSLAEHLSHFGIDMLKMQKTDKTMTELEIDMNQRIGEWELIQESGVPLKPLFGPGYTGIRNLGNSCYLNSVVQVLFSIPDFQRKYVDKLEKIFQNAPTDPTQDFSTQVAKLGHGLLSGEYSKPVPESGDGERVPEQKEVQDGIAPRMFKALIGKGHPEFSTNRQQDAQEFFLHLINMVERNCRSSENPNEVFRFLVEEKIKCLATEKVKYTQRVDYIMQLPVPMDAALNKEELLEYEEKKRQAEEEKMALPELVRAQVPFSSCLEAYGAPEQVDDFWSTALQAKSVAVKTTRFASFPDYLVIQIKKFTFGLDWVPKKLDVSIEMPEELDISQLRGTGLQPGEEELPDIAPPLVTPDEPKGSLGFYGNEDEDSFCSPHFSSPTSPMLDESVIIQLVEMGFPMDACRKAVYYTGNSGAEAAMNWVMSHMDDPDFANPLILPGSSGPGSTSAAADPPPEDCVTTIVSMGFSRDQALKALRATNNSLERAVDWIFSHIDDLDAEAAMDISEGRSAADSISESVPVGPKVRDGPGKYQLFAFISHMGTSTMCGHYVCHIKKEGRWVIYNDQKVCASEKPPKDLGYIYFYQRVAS
Method in brief: as §1

USP54 = USP54 (UniProt Q70EL1)
Method in brief: as §1

USP7 = USP7 (UniProt Q93009)
Method in brief: as §1

USP8 = target: T5, USP8 (UniProt P40818)
T5 sequence (whole entry): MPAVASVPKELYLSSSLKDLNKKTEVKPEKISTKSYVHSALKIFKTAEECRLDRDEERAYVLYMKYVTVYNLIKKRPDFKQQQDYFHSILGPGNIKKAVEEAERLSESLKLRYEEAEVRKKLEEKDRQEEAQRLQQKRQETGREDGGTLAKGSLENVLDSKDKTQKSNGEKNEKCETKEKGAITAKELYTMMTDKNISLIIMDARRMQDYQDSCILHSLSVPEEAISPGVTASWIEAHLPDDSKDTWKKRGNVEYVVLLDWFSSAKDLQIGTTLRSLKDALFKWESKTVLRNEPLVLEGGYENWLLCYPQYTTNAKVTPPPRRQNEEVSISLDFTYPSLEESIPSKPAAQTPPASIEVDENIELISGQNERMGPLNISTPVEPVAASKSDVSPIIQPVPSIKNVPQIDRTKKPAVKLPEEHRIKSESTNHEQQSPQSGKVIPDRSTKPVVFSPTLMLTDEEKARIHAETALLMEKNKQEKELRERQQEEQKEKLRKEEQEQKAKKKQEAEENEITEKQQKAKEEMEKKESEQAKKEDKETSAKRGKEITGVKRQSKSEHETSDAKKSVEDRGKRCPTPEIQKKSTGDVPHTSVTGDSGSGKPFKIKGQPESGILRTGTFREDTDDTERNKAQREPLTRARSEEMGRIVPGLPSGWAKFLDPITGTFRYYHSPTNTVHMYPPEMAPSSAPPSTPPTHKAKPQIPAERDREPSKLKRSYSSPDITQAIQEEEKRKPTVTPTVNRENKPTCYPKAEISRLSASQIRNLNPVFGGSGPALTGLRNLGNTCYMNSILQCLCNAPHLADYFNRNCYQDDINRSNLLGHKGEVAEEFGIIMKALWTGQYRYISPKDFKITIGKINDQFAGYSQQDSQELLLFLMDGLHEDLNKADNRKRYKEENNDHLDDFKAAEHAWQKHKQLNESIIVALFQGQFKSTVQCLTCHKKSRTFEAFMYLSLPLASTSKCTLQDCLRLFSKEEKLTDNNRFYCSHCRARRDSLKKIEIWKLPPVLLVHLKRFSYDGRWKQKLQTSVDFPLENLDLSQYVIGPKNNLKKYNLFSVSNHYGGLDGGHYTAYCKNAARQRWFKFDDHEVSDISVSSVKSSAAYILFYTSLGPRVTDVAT
Method in brief: as §1

USP9X = USP9X (UniProt Q93008)
Method in brief: as §1

UniProt O00487 = target: UniProt O00487
Method in brief: as §1

Measured: log2 ratio of Biotin-Ahx-Ub-VS probe labelling

USP46, sequence (P62068 whole entry): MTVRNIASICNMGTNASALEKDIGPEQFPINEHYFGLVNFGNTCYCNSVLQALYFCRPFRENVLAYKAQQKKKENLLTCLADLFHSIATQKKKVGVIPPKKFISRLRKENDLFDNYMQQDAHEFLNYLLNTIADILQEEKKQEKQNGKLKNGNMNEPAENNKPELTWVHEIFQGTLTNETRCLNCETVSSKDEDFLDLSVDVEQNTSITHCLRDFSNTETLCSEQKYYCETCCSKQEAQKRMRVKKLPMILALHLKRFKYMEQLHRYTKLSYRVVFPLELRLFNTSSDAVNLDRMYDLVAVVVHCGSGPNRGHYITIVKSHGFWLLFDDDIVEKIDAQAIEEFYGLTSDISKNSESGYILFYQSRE
USP54, sequence (Q70EL1 whole entry): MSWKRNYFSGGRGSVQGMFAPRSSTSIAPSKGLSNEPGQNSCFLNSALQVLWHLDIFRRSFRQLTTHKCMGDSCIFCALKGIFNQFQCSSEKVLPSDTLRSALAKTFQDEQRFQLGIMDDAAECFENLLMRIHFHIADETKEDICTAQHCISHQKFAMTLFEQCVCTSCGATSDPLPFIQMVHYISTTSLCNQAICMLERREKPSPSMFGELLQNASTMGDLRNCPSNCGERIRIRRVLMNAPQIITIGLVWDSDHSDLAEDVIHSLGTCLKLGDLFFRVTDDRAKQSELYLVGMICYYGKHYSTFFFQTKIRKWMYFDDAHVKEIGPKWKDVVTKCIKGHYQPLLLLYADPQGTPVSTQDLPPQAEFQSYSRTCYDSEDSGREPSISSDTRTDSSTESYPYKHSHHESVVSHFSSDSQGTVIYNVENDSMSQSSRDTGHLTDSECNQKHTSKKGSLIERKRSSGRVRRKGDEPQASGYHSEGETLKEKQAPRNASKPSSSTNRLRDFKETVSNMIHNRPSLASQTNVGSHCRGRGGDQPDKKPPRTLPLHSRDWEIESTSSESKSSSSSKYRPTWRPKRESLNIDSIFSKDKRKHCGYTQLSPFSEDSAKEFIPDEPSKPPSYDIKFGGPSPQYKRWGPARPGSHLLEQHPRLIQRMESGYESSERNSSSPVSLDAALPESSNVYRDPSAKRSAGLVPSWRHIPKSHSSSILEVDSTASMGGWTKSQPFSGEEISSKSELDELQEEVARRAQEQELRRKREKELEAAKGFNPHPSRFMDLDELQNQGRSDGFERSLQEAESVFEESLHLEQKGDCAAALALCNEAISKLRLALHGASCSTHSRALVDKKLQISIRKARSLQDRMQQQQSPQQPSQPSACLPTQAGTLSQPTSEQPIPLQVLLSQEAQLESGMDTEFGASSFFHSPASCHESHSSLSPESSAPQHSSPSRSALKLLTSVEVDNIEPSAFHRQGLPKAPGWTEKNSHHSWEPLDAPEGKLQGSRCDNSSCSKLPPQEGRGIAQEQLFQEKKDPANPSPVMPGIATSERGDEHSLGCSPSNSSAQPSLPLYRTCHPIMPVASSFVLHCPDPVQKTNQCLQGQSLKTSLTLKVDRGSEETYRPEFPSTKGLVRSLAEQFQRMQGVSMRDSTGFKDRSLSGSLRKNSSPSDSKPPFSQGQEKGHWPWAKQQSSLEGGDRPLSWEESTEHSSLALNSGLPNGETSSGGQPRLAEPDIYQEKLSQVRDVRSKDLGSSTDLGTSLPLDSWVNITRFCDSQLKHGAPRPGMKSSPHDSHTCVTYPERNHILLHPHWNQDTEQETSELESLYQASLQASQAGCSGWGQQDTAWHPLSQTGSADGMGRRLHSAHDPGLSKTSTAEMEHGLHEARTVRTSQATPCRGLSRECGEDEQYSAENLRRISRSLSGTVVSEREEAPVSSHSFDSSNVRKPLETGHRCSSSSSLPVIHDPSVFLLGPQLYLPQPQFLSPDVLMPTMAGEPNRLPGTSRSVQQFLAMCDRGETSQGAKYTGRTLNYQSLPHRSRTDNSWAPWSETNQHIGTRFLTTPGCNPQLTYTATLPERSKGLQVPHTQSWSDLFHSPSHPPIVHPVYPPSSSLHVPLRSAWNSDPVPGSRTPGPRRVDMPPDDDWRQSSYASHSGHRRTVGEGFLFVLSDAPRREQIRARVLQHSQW
USP9X, sequence (Q93008 whole entry): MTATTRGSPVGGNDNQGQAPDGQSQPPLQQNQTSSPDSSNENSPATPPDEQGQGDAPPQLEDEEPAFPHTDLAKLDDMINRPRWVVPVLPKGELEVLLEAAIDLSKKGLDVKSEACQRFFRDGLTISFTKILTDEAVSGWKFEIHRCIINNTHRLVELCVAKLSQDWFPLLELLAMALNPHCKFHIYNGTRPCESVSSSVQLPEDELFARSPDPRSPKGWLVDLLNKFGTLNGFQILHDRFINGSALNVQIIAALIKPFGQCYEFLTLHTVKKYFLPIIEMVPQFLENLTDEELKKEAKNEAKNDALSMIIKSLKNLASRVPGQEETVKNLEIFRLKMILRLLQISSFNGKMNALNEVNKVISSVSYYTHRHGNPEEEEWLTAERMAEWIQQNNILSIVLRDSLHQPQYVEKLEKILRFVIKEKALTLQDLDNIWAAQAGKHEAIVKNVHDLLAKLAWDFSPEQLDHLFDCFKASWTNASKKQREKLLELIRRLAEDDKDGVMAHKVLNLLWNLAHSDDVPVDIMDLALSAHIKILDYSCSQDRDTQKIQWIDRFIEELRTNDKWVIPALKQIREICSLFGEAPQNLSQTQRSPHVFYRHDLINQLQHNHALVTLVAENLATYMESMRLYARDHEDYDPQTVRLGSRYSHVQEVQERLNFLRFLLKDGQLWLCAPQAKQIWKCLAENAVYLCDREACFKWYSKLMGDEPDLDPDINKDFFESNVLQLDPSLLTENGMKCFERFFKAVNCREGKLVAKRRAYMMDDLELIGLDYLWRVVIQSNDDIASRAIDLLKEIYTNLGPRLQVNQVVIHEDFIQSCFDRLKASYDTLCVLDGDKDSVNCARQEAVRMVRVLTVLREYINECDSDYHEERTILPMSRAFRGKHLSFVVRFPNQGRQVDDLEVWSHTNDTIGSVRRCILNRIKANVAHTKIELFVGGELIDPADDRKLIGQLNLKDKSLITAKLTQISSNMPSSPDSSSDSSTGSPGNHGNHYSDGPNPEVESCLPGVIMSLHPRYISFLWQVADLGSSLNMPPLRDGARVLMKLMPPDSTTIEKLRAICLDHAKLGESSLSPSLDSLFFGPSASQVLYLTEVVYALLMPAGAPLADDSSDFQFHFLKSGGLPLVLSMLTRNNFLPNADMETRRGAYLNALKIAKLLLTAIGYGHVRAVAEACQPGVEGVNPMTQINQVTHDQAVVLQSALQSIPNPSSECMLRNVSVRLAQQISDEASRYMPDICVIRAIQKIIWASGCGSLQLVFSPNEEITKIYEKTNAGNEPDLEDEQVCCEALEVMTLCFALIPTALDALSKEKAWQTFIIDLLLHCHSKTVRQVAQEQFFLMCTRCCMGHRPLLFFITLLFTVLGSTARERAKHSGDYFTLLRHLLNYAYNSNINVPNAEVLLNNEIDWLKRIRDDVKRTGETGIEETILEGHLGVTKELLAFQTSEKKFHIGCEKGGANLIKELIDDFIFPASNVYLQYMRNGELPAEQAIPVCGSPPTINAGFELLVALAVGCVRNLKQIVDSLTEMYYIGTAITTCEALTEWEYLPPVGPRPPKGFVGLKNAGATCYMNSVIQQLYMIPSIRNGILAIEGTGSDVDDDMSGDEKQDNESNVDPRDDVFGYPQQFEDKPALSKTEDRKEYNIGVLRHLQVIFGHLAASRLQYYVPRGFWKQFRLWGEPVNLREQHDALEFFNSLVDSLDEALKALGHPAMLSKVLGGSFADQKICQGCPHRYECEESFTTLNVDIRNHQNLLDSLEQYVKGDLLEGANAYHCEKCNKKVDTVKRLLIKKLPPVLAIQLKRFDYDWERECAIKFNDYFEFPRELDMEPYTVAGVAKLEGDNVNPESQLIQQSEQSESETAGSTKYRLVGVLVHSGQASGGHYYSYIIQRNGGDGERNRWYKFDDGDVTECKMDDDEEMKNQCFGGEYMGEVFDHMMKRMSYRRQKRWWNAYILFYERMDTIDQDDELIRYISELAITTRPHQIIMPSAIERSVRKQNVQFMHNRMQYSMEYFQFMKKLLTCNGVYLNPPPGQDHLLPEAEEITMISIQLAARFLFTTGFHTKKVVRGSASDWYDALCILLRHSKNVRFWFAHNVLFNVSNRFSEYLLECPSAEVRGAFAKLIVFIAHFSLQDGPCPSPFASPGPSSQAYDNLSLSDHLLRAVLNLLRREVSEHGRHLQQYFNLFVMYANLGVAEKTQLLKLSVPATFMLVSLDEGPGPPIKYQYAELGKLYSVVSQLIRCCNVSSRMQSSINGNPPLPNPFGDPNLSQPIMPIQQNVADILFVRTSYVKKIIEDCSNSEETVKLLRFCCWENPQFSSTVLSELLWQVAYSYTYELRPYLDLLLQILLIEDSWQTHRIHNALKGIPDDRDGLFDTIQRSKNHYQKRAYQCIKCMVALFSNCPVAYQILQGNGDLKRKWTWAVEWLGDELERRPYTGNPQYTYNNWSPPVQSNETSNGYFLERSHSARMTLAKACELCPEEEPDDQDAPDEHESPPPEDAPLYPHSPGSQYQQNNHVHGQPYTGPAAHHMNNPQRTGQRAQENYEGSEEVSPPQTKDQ
UniProt O00487, sequence (O00487 whole entry): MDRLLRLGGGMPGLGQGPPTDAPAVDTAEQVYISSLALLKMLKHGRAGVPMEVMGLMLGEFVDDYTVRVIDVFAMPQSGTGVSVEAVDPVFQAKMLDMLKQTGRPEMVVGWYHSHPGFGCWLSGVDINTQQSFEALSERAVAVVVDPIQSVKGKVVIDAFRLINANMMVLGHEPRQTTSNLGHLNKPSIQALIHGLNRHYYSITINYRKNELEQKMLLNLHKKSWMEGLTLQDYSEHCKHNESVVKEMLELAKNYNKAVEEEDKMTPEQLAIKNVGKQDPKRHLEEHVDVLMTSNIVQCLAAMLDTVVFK

N#Cc1ccc(Cl)cc1NC(=O)CCl
inactive: USP42 -0.385 | USP46 0.0423 | USP47 -0.413 | USP48 -0.305 | USP5 -0.153 | USP54 -0.514 | USP7 -0.47 | USP8 -0.0467 | USP9X -0.0196 | UniProt O00487 0.0781

O=C(CCl)NCc1ccc(N2CCOCC2)c(F)c1
inactive: USP42 0.396 | USP46 0.00295 | USP47 0.00631 | USP48 0.132 | USP5 0.372 | USP54 0.657 | USP7 -0.046 | USP8 0.129 | USP9X -0.078 | UniProt O00487 0.0665

NC(=O)C1CCCN(C(=O)CCl)C1 (stereo not given)
inactive: USP42 -0.105 | USP46 0.15 | USP47 -0.831 | USP48 -0.259 | USP5 -0.0828 | USP54 0.785 | USP7 -0.0546 | USP8 -0.122 | USP9X -0.029 | UniProt O00487 -0.0923
